Data as given in PubChem BioAssay AID1159580 (chemical genetic matrix, 2015).
About 2,000 (36%) of roughly 5,500 compounds were called active. Roughly 18% stayed inconclusive and do not appear here. Rule as the data show it: active = normalized growth mostly below about 0.91 (no sharp cut-off); inconclusive = no clear call, values can overlap the other calls; inactive = mostly above about 0.92. This is one part of the list.

Assay: chemical genetic growth profiling, strain panel (AID 1159580);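 also: tested at 20 µM; growth read once vehicle control cultures reached saturation at 30 °C; 1 = growth at the plate median or of vehicle wells; lower values mean less growth of the strain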
Conditions: growth OD

Measured: normalized growth

CC(=O)O[C@H]1C[C@@H](OC(C)=O)C(C)(C)C2CC(=O)[C@]3(C)C(CC[C@@]4(C)[C@H](C(=O)O)OC(=O)C5OC543)[C@]21C (stereo partly specified)
inactive: S. cerevisiae deletion strains, locus YJR066W, strain TOR1, stronger effect = lower value 0.96 | S. cerevisiae deletion strains, locus YKL009W, strain mrt4, stronger effect = lower value 0.996 | S. cerevisiae deletion strains, locus YKL068W, stronger effect = lower value 0.988 | S. cerevisiae deletion strains, locus YKL085W, strain MDH1 (second series), stronger effect = lower value 1 | S. cerevisiae deletion strains, locus YKL085W, strain MDH1, stronger effect = lower value 1 | S. cerevisiae deletion strains, locus YKL160W, strain elf1, stronger effect = lower value 0.99 | S. cerevisiae deletion strains, locus YKL190W, strain CNB1, stronger effect = lower value 0.987 | S. cerevisiae deletion strains, locus YKR001C, strain vps1, stronger effect = lower value 1.01 | S. cerevisiae deletion strains, locus YKR026C, strain gcn3, stronger effect = lower value 1 | S. cerevisiae deletion strains, locus YKR091W, strain srl3, stronger effect = lower value 0.978 | S. cerevisiae deletion strains, locus YLL001W, strain dnm1, stronger effect = lower value 1 | S. cerevisiae deletion strains, locus YLL026W, stronger effect = lower value 0.981 | S. cerevisiae deletion strains, locus YLL041C, strain sdh2, stronger effect = lower value 0.989 | S. cerevisiae deletion strains, locus YLR027C, strain aat2, stronger effect = lower value 1 | S. cerevisiae deletion strains, locus YLR039C, strain RIC1, stronger effect = lower value 1.06 | S. cerevisiae deletion strains, locus YLR058C, strain SHM2, stronger effect = lower value 0.985 | S. cerevisiae deletion strains, locus YLR102C, strain apc9, stronger effect = lower value 1 | S. cerevisiae deletion strains, locus YLR113W, strain HOG1, stronger effect = lower value 0.968 | S. cerevisiae deletion strains, locus YLR221C, strain rsa3, stronger effect = lower value 1.01 | S. cerevisiae deletion strains, locus YLR258W, strain gsy2, stronger effect = lower value 0.995 | S. cerevisiae deletion strains, locus YLR262C, strain YPT6 (second series), stronger effect = lower value 0.978 | S. cerevisiae deletion strains, locus YLR262C, strain YPT6, stronger effect = lower value 1.05 | S. cerevisiae deletion strains, locus YLR268W, strain sec22, stronger effect = lower value 0.954 | S. cerevisiae deletion strains, locus YLR320W, strain mms22, stronger effect = lower value 1.02 | S. cerevisiae deletion strains, locus YLR342W, strain FKS1 (second series), stronger effect = lower value 0.972 | S. cerevisiae deletion strains, locus YLR342W, strain FKS1, stronger effect = lower value 1.01 | S. cerevisiae deletion strains, locus YLR357W, strain rsc2, stronger effect = lower value 1 | S. cerevisiae deletion strains, locus YLR370C, strain arc18, stronger effect = lower value 0.981 | S. cerevisiae deletion strains, locus YLR371W, strain rom2, stronger effect = lower value 0.985 | S. cerevisiae deletion strains, locus YLR384C, strain iki3, stronger effect = lower value 0.998 | S. cerevisiae deletion strains, locus YLR418C, strain cdc73, stronger effect = lower value 1.07 | S. cerevisiae deletion strains, locus YML016C, strain PPZ1, stronger effect = lower value 0.976 | S. cerevisiae deletion strains, locus YML032C, strain rad52, stronger effect = lower value 0.981 | S. cerevisiae deletion strains, locus YML120C, strain ndi1, stronger effect = lower value 0.993 | S. cerevisiae deletion strains, locus YML124C, strain tub3, stronger effect = lower value 0.989 | S. cerevisiae deletion strains, locus YMR058W, strain fet3, stronger effect = lower value 0.982 | S. cerevisiae deletion strains, locus YMR078C, strain ctf18, stronger effect = lower value 0.975 | S. cerevisiae deletion strains, locus YMR125W, strain sto1, stronger effect = lower value 0.98 | S. cerevisiae deletion strains, locus YMR129W, stronger effect = lower value 0.976 | S. cerevisiae deletion strains, locus YMR205C, strain PFK2, stronger effect = lower value 1.01 | S. cerevisiae deletion strains, locus YMR223W, strain ubp8, stronger effect = lower value 0.993 | S. cerevisiae deletion strains, locus YMR231W, strain pep5, stronger effect = lower value 0.991 | S. cerevisiae deletion strains, locus YMR307W, strain GAS1, stronger effect = lower value 0.984 | S. cerevisiae deletion strains, locus YNL067W, strain RPL9B, stronger effect = lower value 1.04 | S. cerevisiae deletion strains, locus YNL071W, strain lat1, stronger effect = lower value 1.01 | S. cerevisiae deletion strains, locus YNL128W, strain TEP1, stronger effect = lower value 0.951 | S. cerevisiae deletion strains, locus YNL153C, strain GIM3, stronger effect = lower value 1.02 | S. cerevisiae deletion strains, locus YNL183C, strain NPR1, stronger effect = lower value 0.972 | S. cerevisiae deletion strains, locus YNL209W, strain ssb2, stronger effect = lower value 0.982 | S. cerevisiae deletion strains, locus YNL233W, strain BNI4, stronger effect = lower value 1.03 | S. cerevisiae deletion strains, locus YNL248C, strain rpa49, stronger effect = lower value 0.964 | S. cerevisiae deletion strains, locus YNL250W, strain rad50, stronger effect = lower value 0.993 | S. cerevisiae deletion strains, locus YNL271C, strain bni1, stronger effect = lower value 0.996 | S. cerevisiae deletion strains, locus YNL298W, strain CLA4, stronger effect = lower value 0.99 | S. cerevisiae deletion strains, locus YNL307C, strain MCK1, stronger effect = lower value 0.999 | S. cerevisiae deletion strains, locus YNL322C, strain KRE1 (second series), stronger effect = lower value 1.01 | S. cerevisiae deletion strains, locus YNR049C, strain mso1, stronger effect = lower value 0.972 | S. cerevisiae deletion strains, locus YNR052C, strain pop2, stronger effect = lower value 1.03 | S. cerevisiae deletion strains, locus YOL012C, strain htz1 0.975 | S. cerevisiae deletion strains, locus YOL147C, strain pex11, stronger effect = lower value 0.992 | S. cerevisiae deletion strains, locus YOR001W, strain rrp6, stronger effect = lower value 1.01 | S. cerevisiae deletion strains, locus YOR061W, strain CKA2, stronger effect = lower value 0.964 | S. cerevisiae deletion strains, locus YOR069W, strain VPS5, stronger effect = lower value 0.99 | S. cerevisiae deletion strains, locus YOR070C, strain gyp1, stronger effect = lower value 1 | S. cerevisiae deletion strains, locus YOR080W, strain dia2, stronger effect = lower value 0.983 | S. cerevisiae deletion strains, locus YOR083W, strain WHI5, stronger effect = lower value 1.01 | S. cerevisiae deletion strains, locus YOR106W, strain vam3, stronger effect = lower value 0.982 | S. cerevisiae deletion strains, locus YOR136W, strain idh2, stronger effect = lower value 0.985 | S. cerevisiae deletion strains, locus YOR144C, strain elg1, stronger effect = lower value 0.994 | S. cerevisiae deletion strains, locus YOR184W, strain ser1, stronger effect = lower value 0.968 | S. cerevisiae deletion strains, locus YOR231W, strain MKK1, stronger effect = lower value 1.02 | S. cerevisiae deletion strains, locus YOR265W, strain rbl2, stronger effect = lower value 1 | S. cerevisiae deletion strains, locus YOR270C, strain vph1, stronger effect = lower value 1.02 | S. cerevisiae deletion strains, locus YOR290C, strain snf2, stronger effect = lower value 0.969 | S. cerevisiae deletion strains, locus YOR316C, strain cot1, stronger effect = lower value 0.986 | S. cerevisiae deletion strains, locus YPL051W, strain arl3, stronger effect = lower value 0.99 | S. cerevisiae deletion strains, locus YPL078C, strain atp4, stronger effect = lower value 0.985 | S. cerevisiae deletion strains, locus YPL106C, strain sse1, stronger effect = lower value 1 | S. cerevisiae deletion strains, locus YPL240C, strain hsp82, stronger effect = lower value 0.993 | S. cerevisiae deletion strains, locus YPL256C, strain CLN2, stronger effect = lower value 1.01 | S. cerevisiae deletion strains, locus YPR119W, strain clb2, stronger effect = lower value 0.994 | S. cerevisiae deletion strains, locus YPR141C, strain kar3, stronger effect = lower value 0.986 | S. cerevisiae deletion strains, locus YPR163C, strain tif3, stronger effect = lower value 0.998 | S. cerevisiae deletion strains, locus YPR167C, strain met16, stronger effect = lower value 0.988 | S. cerevisiae deletion strains, strain wtn01, stronger effect = lower value 0.983 | S. cerevisiae strains, strain wild type, stronger effect = lower value 0.974
